Laboratory results from the supplement of paper PMC8728848.
The sample as a whole holds a higher share of the strongest signals than the screen did.

Tests used:
Experiment in all cases: glycan array binding signal (z-score within array); higher = stronger binding
Conditions in all cases: glycan notation: IUPAC condensed, linker removed
Fuc(a1-2)Gal(b1-3)GalNAc = biological target: Fuc(a1-2)Gal(b1-3)GalNAc
In short: (§1)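 From the Consortium for Functional Glycomics database, 3228 arrays were curated, keeping only those whose protein sequence was available. Binding is given as a within-array Z-score averaged across arrays sharing a protein sequence and across linkers. Negative Z-scores can be read as non-binding.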

Fuc(a1-2)Gal(b1-4)Glc6S = biological target: Fuc(a1-2)Gal(b1-4)Glc6S
In short: as §1

[1] = biological target: Fuc(a1-2)Gal(b1-4)GlcNAc(b1-3)GalNAc
In short: as §1

[2] = biological target: Fuc(a1-2)Gal(b1-4)[Fuc(a1-3)]GlcNAc(b1-2)[Fuc(a1-2)Gal(b1-4)[Fuc(a1-3)]GlcNAc(b1-4)]Man(a1-3)[Fuc(a1-2)Gal(b1-4)[Fuc(a1-3)]GlcNAc(b1-2)Man(a1-6)]Man(b1-4)GlcNAc(b1-4)GlcNAc
In short: as §1

[3] = biological target: Fuc(a1-2)[Gal(a1-3)]Gal(b1-3)GlcNAc(b1-2)Man(a1-3)[Fuc(a1-2)[Gal(a1-3)]Gal(b1-3)GlcNAc(b1-2)Man(a1-6)]Man(b1-4)GlcNAc(b1-4)[Fuc(a1-6)]GlcNAc
In short: as §1

[4] = biological target: Fuc(a1-2)[Gal(a1-3)]Gal(b1-3)GlcNAc(b1-6)GalNAc
In short: as §1

[5] = biological target: Fuc(a1-2)[Gal(a1-3)]Gal(b1-4)GlcNAc(b1-2)Man(a1-3)[Fuc(a1-2)[Gal(a1-3)]Gal(b1-4)GlcNAc(b1-2)Man(a1-6)]Man(b1-4)GlcNAc(b1-4)[Fuc(a1-6)]GlcNAc
In short: as §1

[6] = biological target: Fuc(a1-2)[Gal(a1-3)]Gal(b1-4)GlcNAc(b1-3)[Fuc(a1-2)[Gal(a1-3)]Gal(b1-4)GlcNAc(b1-6)]GalNAc
In short: as §1

[7] = biological target: Fuc(a1-2)[Gal(a1-3)]Gal(b1-4)GlcNAc(b1-6)GalNAc
In short: as §1

[8] = biological target: Fuc(a1-2)[GalNAc(a1-3)]Gal(b1-4)GlcNAc(b1-2)Man
In short: as §1

[9] = biological target: Fuc(a1-2)[GalNAc(b1-3)]Gal
In short: as §1

[10] = biological target: Fuc(a1-3)[Gal(b1-4)]Glc6S
In short: as §1

[11] = biological target: Fuc(a1-3)[Gal(b1-4)]GlcNAc(b1-2)Man(a1-3)[Fuc(a1-3)[Gal(b1-4)]GlcNAc(b1-2)Man(a1-6)]Man(b1-4)GlcNAc(b1-4)GlcNAc
In short: as §1

[12] = biological target: Gal(a1-3)Gal(b1-4)[Fuc(a1-3)]GlcNAc
In short: as §1

[13] = biological target: Gal(b1-3)GlcNAc(b1-3)Gal(b1-4)Glc
In short: as §1

[14] = biological target: Gal(b1-3)GlcNAc(b1-3)Gal(b1-4)GlcNAc(b1-2)[Gal(b1-3)GlcNAc(b1-3)Gal(b1-4)GlcNAc(b1-6)]Man(a1-6)[Gal(b1-3)GlcNAc(b1-3)Gal(b1-4)GlcNAc(b1-2)Man(a1-3)]Man(b1-4)GlcNAc(b1-4)[Fuc(a1-6)]GlcNAc
In short: as §1

[15] = biological target: Gal(b1-4)GlcNAc(b1-3)Gal(b1-4)GlcNAc(b1-3)Gal(b1-4)GlcNAc(b1-3)Gal(b1-4)GlcNAc(b1-2)Man(a1-3)[Gal(b1-4)GlcNAc(b1-3)Gal(b1-4)GlcNAc(b1-3)Gal(b1-4)GlcNAc(b1-3)Gal(b1-4)GlcNAc(b1-2)Man(a1-6)]Man(b1-4)GlcNAc(b1-4)[Fuc(a1-6)]GlcNAc
In short: as §1

[16] = biological target: Gal(b1-4)GlcNAc(b1-3)Gal(b1-4)GlcNAc(b1-6)[Gal(b1-3)]GalNAc
In short: as §1

Gal3S(b1-3)GalNAc = biological target: Gal3S(b1-3)GalNAc
In short: as §1

[17] = biological target: GalNAc(a1-3)GalNAc(b1-3)Gal(a1-4)Gal(b1-4)Glc
In short: as §1

GalNAc(b1-3)GalNAc = biological target: GalNAc(b1-3)GalNAc
In short: as §1

[18] = biological target: GlcNAc(a1-4)Gal(b1-3)GlcNAc
In short: as §1

[19] = biological target: GlcNAc(a1-4)Gal(b1-4)GlcNAc(b1-3)Gal(b1-4)GlcNAc(b1-3)Gal(b1-4)GlcNAc
In short: as §1

[20] = biological target: GlcNAc(b1-2)Gal(b1-3)GalNAc
In short: as §1

[21] = biological target: GlcNAc(b1-2)Man(a1-3)[GlcNAc(b1-2)Man(a1-6)]Man(b1-4)GlcNAc(b1-4)[Fuc(a1-6)]GlcNAc
In short: as §1

[22] = biological target: GlcNAc(b1-3)Gal(b1-4)GlcNAc(b1-3)Gal(b1-4)GlcNAc(b1-2)Man(a1-3)[GlcNAc(b1-3)Gal(b1-4)GlcNAc(b1-3)Gal(b1-4)GlcNAc(b1-2)Man(a1-6)]Man(b1-4)GlcNAc(b1-4)[Fuc(a1-6)]GlcNAc
In short: as §1

[23] = biological target: GlcNAc(b1-3)Gal(b1-4)GlcNAc(b1-3)Gal(b1-4)GlcNAc(b1-2)[GlcNAc(b1-3)Gal(b1-4)GlcNAc(b1-3)Gal(b1-4)GlcNAc(b1-6)]Man(a1-6)[GlcNAc(b1-3)Gal(b1-4)GlcNAc(b1-3)Gal(b1-4)GlcNAc(b1-2)Man(a1-3)]Man(b1-4)GlcNAc(b1-4)[Fuc(a1-6)]GlcNAc
In short: as §1

[24] = biological target: GlcNAc(b1-3)Gal(b1-4)GlcNAc(b1-3)Gal(b1-4)GlcNAc(b1-3)Gal(b1-4)GlcNAc(b1-2)Man(a1-3)[GlcNAc(b1-3)Gal(b1-4)GlcNAc(b1-3)Gal(b1-4)GlcNAc(b1-3)Gal(b1-4)GlcNAc(b1-2)Man(a1-6)]Man(b1-4)GlcNAc(b1-4)GlcNAc
In short: as §1

[25] = biological target: GlcNAc(b1-3)Gal(b1-4)GlcNAc(b1-3)Gal(b1-4)GlcNAc(b1-3)Gal(b1-4)GlcNAc(b1-2)Man(a1-3)[GlcNAc(b1-3)Gal(b1-4)GlcNAc(b1-3)Gal(b1-4)GlcNAc(b1-3)Gal(b1-4)GlcNAc(b1-2)Man(a1-6)]Man(b1-4)GlcNAc(b1-4)[Fuc(a1-6)]GlcNAc
In short: as §1

[26] = biological target: GlcNAc(b1-3)Gal(b1-4)GlcNAc(b1-3)Gal(b1-4)GlcNAc(b1-3)Gal(b1-4)GlcNAc(b1-2)[GlcNAc(b1-3)Gal(b1-4)GlcNAc(b1-3)Gal(b1-4)GlcNAc(b1-3)Gal(b1-4)GlcNAc(b1-6)]Man(a1-6)[GlcNAc(b1-3)Gal(b1-4)GlcNAc(b1-3)Gal(b1-4)GlcNAc(b1-3)Gal(b1-4)GlcNAc(b1-2)Man(a1-3)]Man(b1-4)GlcNAc(b1-4)[Fuc(a1-6)]GlcNAc
In short: as §1

[27] = biological target: GlcNAc(b1-3)Gal(b1-4)GlcNAc(b1-3)Gal(b1-4)GlcNAc(b1-3)Gal(b1-4)GlcNAc(b1-3)Gal(b1-4)GlcNAc(b1-2)Man(a1-3)[GlcNAc(b1-3)Gal(b1-4)GlcNAc(b1-3)Gal(b1-4)GlcNAc(b1-3)Gal(b1-4)GlcNAc(b1-3)Gal(b1-4)GlcNAc(b1-2)Man(a1-6)]Man(b1-4)GlcNAc(b1-4)GlcNAc
In short: as §1

[28] = biological target: GlcNAc(b1-3)Gal(b1-4)GlcNAc(b1-3)Gal(b1-4)GlcNAc(b1-3)Gal(b1-4)GlcNAc(b1-3)Gal(b1-4)GlcNAc(b1-2)Man(a1-3)[GlcNAc(b1-3)Gal(b1-4)GlcNAc(b1-3)Gal(b1-4)GlcNAc(b1-3)Gal(b1-4)GlcNAc(b1-3)Gal(b1-4)GlcNAc(b1-2)Man(a1-6)]Man(b1-4)GlcNAc(b1-4)[Fuc(a1-6)]GlcNAc
In short: as §1

[29] = biological target: GlcNAc(b1-3)Gal(b1-4)GlcNAc(b1-3)Gal(b1-4)GlcNAc(b1-3)Gal(b1-4)GlcNAc(b1-3)Gal(b1-4)GlcNAc(b1-2)[GlcNAc(b1-3)Gal(b1-4)GlcNAc(b1-3)Gal(b1-4)GlcNAc(b1-3)Gal(b1-4)GlcNAc(b1-3)Gal(b1-4)GlcNAc(b1-6)]Man(a1-6)[GlcNAc(b1-3)Gal(b1-4)GlcNAc(b1-3)Gal(b1-4)GlcNAc(b1-3)Gal(b1-4)GlcNAc(b1-3)Gal(b1-4)GlcNAc(b1-2)Man(a1-3)]Man(b1-4)GlcNAc(b1-4)[Fuc(a1-6)]GlcNAc
In short: as §1

[30] = biological target: GlcNAc(b1-3)Gal(b1-4)GlcNAc(b1-3)Gal(b1-4)GlcNAc(b1-3)GalNAc
In short: as §1

[31] = biological target: GlcNAc(b1-3)Gal(b1-4)GlcNAc(b1-3)[GlcNAc(b1-3)Gal(b1-4)GlcNAc(b1-3)]GalNAc
In short: as §1

[32] = biological target: Neu5Ac(a2-3)Gal(b1-3)GalNAc(b1-3)Gal(b1-4)GlcNAc
In short: as §1

[33] = biological target: Neu5Ac(a2-3)Gal(b1-3)GalNAc(b1-4)[Neu5Ac(a2-3)]Gal(b1-4)Glc
In short: as §1

[34] = biological target: Neu5Ac(a2-3)Gal(b1-3)GlcNAc(b1-2)Man
In short: as §1

[35] = biological target: Neu5Ac(a2-3)Gal(b1-3)GlcNAc(b1-3)Gal(b1-4)GlcNAc
In short: as §1

[36] = biological target: Neu5Ac(a2-3)Gal(b1-3)]Neu5Ac(a2-3)Gal(b1-4)]GlcNAc
In short: as §1

[37] = biological target: Neu5Ac(a2-6)Gal(b1-4)GlcNAc(b1-2)Man(a1-3)[Neu5Ac(a2-3)Gal(b1-4)GlcNAc(b1-2)Man(a1-6)]Man(b1-4)GlcNAc(b1-4)GlcNAc
In short: as §1

[38] = biological target: Neu5Ac(a2-6)Gal(b1-4)GlcNAc(b1-2)Man(a1-6)Man(b1-4)GlcNAc(b1-4)GlcNAc
In short: as §1

[39] = biological target: Neu5Gc(a2-6)Gal(b1-4)GlcNAc
In short: as §1

B1: Jacalin (Artocarpus integrifolia) (protein)
chain: MAYSSLLSLSVLALLFSISSADTRKWFLANGINQNPIGIIEAAVGVSEDLLNLNGMEAKNDEQSGISQTVIVGPWGAKVSTSSNGKAFDDGAFTGIREINLSYNKETAIGDFQVVYDLNGSPYVGQNHKSFITGFTPVKISLDFPSEYIMEVSGYTGNVSGYVVVRSLTFKTNKKTYGPYGVTSGTPFNLPIENGLIVGFKGSIGYWLDYFSMYLSL
glycan array binding signal (z-score) (Fuc(a1-2)Gal(b1-3)GalNAc): 0.218
glycan array binding signal (z-score) (Fuc(a1-2)Gal(b1-4)Glc6S): -0.249
glycan array binding signal (z-score) [1]: 0.829
glycan array binding signal (z-score) [2]: -0.131
glycan array binding signal (z-score) [3]: -0.249
glycan array binding signal (z-score) [4]: -0.265
glycan array binding signal (z-score) [5]: -0.211
glycan array binding signal (z-score) [6]: -0.332
glycan array binding signal (z-score) [7]: -0.217
glycan array binding signal (z-score) [8]: -0.29
glycan array binding signal (z-score) [9]: 0.341
glycan array binding signal (z-score) [10]: -0.23
glycan array binding signal (z-score) [11]: -0.259
glycan array binding signal (z-score) [12]: -0.268
glycan array binding signal (z-score) [13]: -0.279
glycan array binding signal (z-score) [14]: -0.084
glycan array binding signal (z-score) [15]: 0.12
glycan array binding signal (z-score) [16]: 0.001
glycan array binding signal (z-score) (Gal3S(b1-3)GalNAc): 1.89
glycan array binding signal (z-score) [17]: -0.256
glycan array binding signal (z-score) (GalNAc(b1-3)GalNAc): 3.34
glycan array binding signal (z-score) [18]: 0.435
glycan array binding signal (z-score) [19]: 2.63
glycan array binding signal (z-score) [20]: 2.21
glycan array binding signal (z-score) [21]: 0.257
glycan array binding signal (z-score) [22]: 2.52
glycan array binding signal (z-score) [23]: 2.41
glycan array binding signal (z-score) [24]: 3.65
glycan array binding signal (z-score) [25]: 3.32
glycan array binding signal (z-score) [26]: 4.09
glycan array binding signal (z-score) [27]: 4.05
glycan array binding signal (z-score) [28]: 4.23
glycan array binding signal (z-score) [29]: 5.64
glycan array binding signal (z-score) [30]: 1.03
glycan array binding signal (z-score) [31]: 0.857
glycan array binding signal (z-score) [32]: -0.336
glycan array binding signal (z-score) [33]: -0.262
glycan array binding signal (z-score) [34]: -0.194
glycan array binding signal (z-score) [35]: -0.274
glycan array binding signal (z-score) [36]: -0.263
glycan array binding signal (z-score) [37]: -0.241
glycan array binding signal (z-score) [38]: -0.259
glycan array binding signal (z-score) [39]: -0.247
